PTPN22 inh 2 = blocks human PTPN22 phosphatase activity; inhibition, % at 2 µM; recombinant LYP catalytic domain, DiFMUP fluorescence; 96,000 compounds, 0.21% hits; AID 640;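 active = inhibition at 2 µM at or above a set limit, the screen mean plus 3 SD, cut at about 24% in these data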;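 also: 0% = DMSO with enzyme and 100% = enzyme fully blocked by orthovanadate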
Measles CPE = protection of cells from measles virus; Measles virus-infected cells, CPE protection, absorbance; protection (pct of control), % at 4 µM; 140,000 compounds, 1.5% hits; AID 841; in the data active = protection mostly above about 24%, no sharp cut-off; inactive = mostly below about 26%
sEH activator = activators of human soluble epoxide hydrolase; P34913; purified human sEH enzymatic activity, activator screen; activation, % at 2 µM; 91,000 compounds, 0.04% hits; in the data active = activation above about 37%
Target sequence (P34913 whole entry, looked up): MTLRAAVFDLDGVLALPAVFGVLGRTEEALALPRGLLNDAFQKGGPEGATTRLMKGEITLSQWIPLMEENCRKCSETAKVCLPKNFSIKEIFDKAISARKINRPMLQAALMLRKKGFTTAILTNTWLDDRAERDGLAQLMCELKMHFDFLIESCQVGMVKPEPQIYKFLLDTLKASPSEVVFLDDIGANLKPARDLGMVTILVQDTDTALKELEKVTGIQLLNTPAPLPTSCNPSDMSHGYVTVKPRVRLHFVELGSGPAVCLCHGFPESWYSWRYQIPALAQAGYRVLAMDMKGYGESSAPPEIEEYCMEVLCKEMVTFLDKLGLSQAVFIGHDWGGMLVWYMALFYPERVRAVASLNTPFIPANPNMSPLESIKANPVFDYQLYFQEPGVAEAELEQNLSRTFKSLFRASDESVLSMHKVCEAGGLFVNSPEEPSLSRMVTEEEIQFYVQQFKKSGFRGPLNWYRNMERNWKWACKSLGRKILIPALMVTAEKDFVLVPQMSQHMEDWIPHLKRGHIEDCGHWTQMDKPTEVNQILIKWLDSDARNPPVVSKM
sEH inhibitor = inhibitors of human soluble epoxide hydrolase. recombinant human sEH enzymatic activity assay. P34913. 91,000 compounds, 0.34% hits. inhibition, % at 2 µM. AID 707; in the data active = inhibition above about 80%
LYP act = increases human PTPN22 phosphatase activity. Q9Y2R2. recombinant LYP, DiFMUP fluorescence; 0 = plate median, 100 = signal doubled. activation, % at 2 µM. 96,000 compounds, 0.11% hits. AID 697;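 active = activation at 2 µM above a set limit, the mean plus 5 SD, cut at about 37% in these data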
LYP act confirm = LYP (PTPN22) phosphatase activation confirmation. Recombinant LYP, DIFMUP fluorescence; zero set by plate's median compound well. shares compounds with LYP act. AID 1031. 100 tested, under 10 active. activation, % at 2 µM; call rule not given here
Starred values were filed as active, the others as inactive; nt = no result given. Only some compounds are listed: those with a hit (about 1.7% of all), similar ones and a draw of the others.

SMILES	PTPN22 inh 2	Measles CPE	sEH activator	sEH inhibitor	LYP act	LYP act confirm
O=C(Nc1cccc(S(=O)(=O)C(F)F)c1)c1ccc(Cl)c(S(=O)(=O)N2CCOCC2)c1	nt	24	nt	nt	nt	nt
Cc1cc(NC(=O)c2c(Cl)cnn2C)no1	-2	5	19	-20	1	nt
CCOc1ccc(Br)cc1S(=O)(=O)Nc1cccc(S(=O)(=O)N(C)c2ccccc2)c1	nt	6	nt	nt	nt	nt
COCCCNC(=O)c1ccc(CS(=O)(=O)Cc2cccc(C)c2)o1	-41	19	nt	nt	37*	8
Cc1nc(C)c(C(=O)OCC(=O)N2CCN(c3ccccc3)CC2)s1	-37	3	-6	6	40*	4
c1ccc(-c2nnc(SCCC3OCCCO3)o2)cc1	-42	37	15	-16	47*	-2
CCOC(=O)c1c(N2C(=O)C3C4C=CC(C4)C3C2=O)sc2c1CCC(C)C2 (stereo unspecified)	nt	3	nt	nt	nt	nt
CCCN1C(=O)/C(=N\OCC(=O)NC23CC4CC(CC(C4)C2)C3)c2ccccc21	nt	13	nt	nt	nt	nt
c1ccc(-c2nn3c(Cn4cnc5ccccc54)nnc3s2)cc1	-1	12	4	-1	0	nt
O=C(c1ccccn1)N(Cc1cc2ccccc2[nH]c1=O)C1CCCCC1	-40	19	11	-12	41*	-3
COc1cccc(/C=N/NC(=O)c2ccc(=O)n(C)c2)c1O	nt	14	nt	nt	nt	nt
CCOC(=O)C1=C(CSc2nc(-c3ccccc3)ccc2C#N)OC(N)=C(C#N)C1c1ccccc1 (stereo unspecified)	-41	6	4	-6	39*	-3
C=CCn1c(SCC(=O)Nc2c(C)nn(Cc3ccccc3)c2C)nnc1C(O)c1ccccc1 (stereo unspecified)	-49	17	5	-7	43*	-1
CC1=Nn2c(nnc2-c2cc(-c3ccccc3)n[nH]2)SC1	3	4	6	-3	0	nt
Cc1cc(F)ccc1NCc1cccnc1	-36	28	1	0	38*	6
Cc1noc(C)c1S(=O)(=O)NCCCN1CCN(Cc2ccccc2)CC1	7	30*	10	-8	-4	nt
CC1=CCC(C(=O)O)(C(=O)N/N=C/c2cccs2)C(c2ccc([N+](=O)[O-])cc2)C1 (stereo unspecified)	2	5	-5	7	-5	nt
O=C(CCNS(=O)(=O)c1cccs1)Nc1ccccc1F	-38	19	1	2	42*	-4
COc1ccc(/C=N/NC(=O)c2ccc(COc3ccccc3Cl)o2)c(OC)c1C	nt	13	nt	nt	nt	nt
Cc1ccc(NC(=O)C(OC(=O)c2ccc(C=O)cc2)c2ccccc2)cc1Cl (stereo unspecified)	nt	12	nt	nt	nt	nt
O=C(NCCc1ccc(Cl)cc1)c1nnc(Cc2ccc(Cl)cc2)o1	nt	14	nt	nt	nt	nt
Cc1cccc(C(=O)NC(=S)Nc2ccc(S(=O)(=O)N3CCN(C)CC3)cc2)c1	5	19	5	-3	-6	nt
Clc1ccc(-c2nnc3n2CCCCC3)cc1	8	79*	-10	8	-8	nt
Cc1c(/C=N\NC(=O)c2ccc(F)cc2)cnn1C	nt	10	nt	nt	nt	nt
Cc1cccc(-c2noc(CN(C(=O)c3ccc4c(c3)OCO4)C(C)C)n2)c1	-8	46*	-1	2	6	nt
SMILES	PTPN22 inh 2	Measles CPE	sEH activator	sEH inhibitor	LYP act	LYP act confirm
COc1cc2c(cc1C1NC(=S)NC(C)=C1C(=O)N(C)C)CCCC2 (stereo unspecified)	nt	6	nt	nt	nt	nt
CN(C(=O)Cc1ccccc1)n1cnnc1	-8	21	-5	5	4	nt
OCCCCCN=c1cc(-c2ccccc2)oc2ccc(Cl)cc12	-38	1	6	-4	40*	-4
CCOC(=O)c1c(-c2ccccc2)csc1/N=C/C1C(=O)CCCC1=O	nt	53*	nt	nt	nt	nt
CCOc1ccc(CN2CCNC(=O)C2CC(=O)OC)cc1 (stereo unspecified)	-38	2	13	-14	37*	-5
COC(=O)c1ccc2c(c1O)C(=O)c1ccccc1C2=O	-48	18	27	-26	46*	3
CN(C)c1ccc(/C=C/C=C2/SC(=S)N(c3ccccc3)C2=O)cc1	-38	9	-2	5	40*	0
Cc1ccc(C(=O)COC(=O)CCc2ccc(S(=O)(=O)N3CCCCC3)cc2)cc1	nt	6	nt	nt	nt	nt
O=C(CCn1[nH]c(=O)c2ccccc2c1=O)N1CCOCC1	-8	28	17	-20	7	nt
S=c1[nH]ncn1-c1ccccn1	-49	5	4	0	46*	-4
O=C(O)CCn1[nH]c(=O)c2ccccc2c1=O	-36	8	4	-4	37*	8

Compound activity from PubChem.
